The list is not random: actives were taken first. Their share in the collection is about 4.1%.
TIM10 inh – growth inhibitors of isogenic TIM10 control yeast, primary screen, counter-screen for tim10-1 yeast inhibitor project, luminescence, uHTS; AID 463195, 2010; inhibition, % at 10 µM; S. cerevisiae TIM10 strain growth, BacTiter-Glo luminescence, 24 h; 1.4% of 330,000 active;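 active = inhibition of 40% or more at the single tested concentration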;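 note: wild-type TIM10 isogenic control strain grown at permissive 25 °C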
tim23-1 inh – growth inhibitors of tim23-1 mutant yeast, primary screen, luminescence, uHTS | S. cerevisiae tim23-1 growth, BacTiter-Glo luminescence, 24 h | inhibition, % at 20 µM | 1.3% of 330,000 active;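 active = growth inhibition of the mutant yeast at or above 50%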;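 note: temperature-sensitive mutant grown at 25 °C; plate controls were DMSO-treated mutant yeast for no effect and medium wells lacking yeast for full effect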
NALP1 inh – NALP1 inflammasome inhibitors in reconstituted yeast, colorimetric, S. cerevisiae, triplicate retest; S. cerevisiae NALP1/ASC/caspase-1 growth, X-gal OD620, 72 h; inhibition, % at 10 µM; 0.61% of 280,000 active; in the data active = inhibition mostly above about 24%, no sharp cut-off; inactive = mostly below about 32%
NALP3 yeast inh – NALP3 inflammasome inhibitors in reconstituted yeast, primary screen, luminescence, uHTS | 0.39% of 330,000 active | AID 2825, 2010 | inhibition, % at 10 µM | Yeast reconstituted NLRP3/ASC/caspase-1, beta-gal luminescence, 24 h;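 active = inhibition of 50% or more; inactive = inhibition below 50%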;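 note: plate controls were induced DMSO wells for no effect and uninduced yeast grown without galactose for full effect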
tim10-1 inh – growth inhibitors of tim10-1 mutant yeast, primary screen, luminescence, uHTS | S. cerevisiae tim10-1 ts strain growth, BacTiter-Glo, 24 h | inhibition, % at 20 µM | 2.2% of 330,000 active | AID 463190, 2010;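 active = inhibition of at least 40%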;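 note: mutant grown at 25 °C; 0% = DMSO wells with yeast and 100% = wells holding no yeast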
PfHsp90 yeast 2 – growth inhibition of PfHsp90-expressing yeast, primary screen, antimalarial PfHsp90 inhibitor project, S. cerevisiae, BacTiter-Glo luminescence, single point, set 2; BacTiter-Glo ATP, 48 h; yeast lacking PDR1 and PDR3 efflux regulators; inhibition, % at 9.4 µM; 0.32% of 310,000 active; AID 504621, 2011;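 active = every replicate shows inhibition above about 80%, whatever the replicate mean, limit read from the data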;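 note: 0% = DMSO neutral controls and 100% = 20 µM radicicol positive controls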
tim10 confirm – growth inhibitors of wild-type TIM10 yeast, confirmation, counter-screen for tim10-1 synthetic lethality project, single concentration, luminescence, S. cerevisiae | 63% of 4,600 active | S. cerevisiae tim10 strain growth, BacTiter-Glo luminescence, 24 h | inhibition, % at 10 µM | AID 463215, 2010 | shares compounds with TIM10 inh;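 active = inhibition of yeast growth at or above a set limit in either of two replicates at 10 µM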;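 note: this counterscreen used the strain with wild-type TIM10; 0% = yeast with DMSO and 100% = medium wells lacking yeast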
Active calls of the source: *; x = not tested or not shown.

SMILES	TIM10 inh	tim23-1 inh	NALP1 inh	NALP3 yeast inh	tim10-1 inh	PfHsp90 yeast 2	tim10 confirm
CC(C)c1ccc(/C=C(\NC(=O)c2ccccc2)C(=O)NCCN2CCOCC2)cc1	3	2	11	12	7	-23	x
Cc1cc(N/N=C/c2c[nH]c3ccccc23)c2ccccc2n1	54*	39	7	17	34	11	34*
COc1ccc2[nH]c(C)c(CCNC(=S)Nc3ccc(C)cc3)c2c1	40*	25	36	5	40	12	19
COc1ccccc1-n1c2nc3ccccc3nc2c2c(=O)n(-c3cc(C)cc(C)c3)cnc21	25	33	22	23	26	-7	x
CCOC(=O)C1(CC2CCCCO2)CCN(C(=O)Nc2ccccc2CC)CC1 (stereo not given)	17	18	-7	-8	22	-7	x
O=C(Cc1ccccc1[N+](=O)[O-])NCC1(c2cccc3c2OCO3)OCCO1	x	x	x	x	x	-30	x
COc1ccc(NC(=O)c2cncn2-c2ccccc2)cc1	13	0	14	3	-3	12	x
CCNC(=O)N(CCOC)CC1CCCN(C2Cc3ccccc3C2)C1 (stereo not given)	51*	-7	16	17	-15	19	-8
CCC(=O)NC(=S)Nc1cccc(Cl)c1N1CCCCC1	47*	38	5	-59	37	-16	38*
COc1ccc(N2C(=O)C3C4c5ccccc5C(C=Nc5ccc(C)cc5C)(c5ccccc54)C3C2=O)cc1 (stereo not given)	53*	46	x	38	34	-30	45*
COc1ccc(C(=O)c2ccc(OC)c(OC)c2)cc1OC	5	18	-3	1	19	-2	x
CO/N=C(\c1nonc1N)N1CCN(c2ccc(Cl)cc2[N+](=O)[O-])CC1	43*	36	-5	10	27	x	31*
Cc1ccc(C2CC2c2n[nH]c(=S)n2-c2ccc(Cl)cc2)cc1 (stereo not given)	51*	31	-8	40	27	-3	42*
CN1CCC(=NNC(=O)CN(c2ccc([N+](=O)[O-])cc2)S(=O)(=O)c2ccccc2)CC1	40*	8	-3	20	9	8	31*
CCCOc1ccc(/C=c2\sc3ncnn3c2=O)cc1	19	47	-2	20	32	23	x
N#Cc1ccc2[nH]cc(CCO)c2c1	6	17	21	7	13	-4	x
CCCC(=O)NC(=S)Nc1ccc(NC(=O)c2cccs2)cc1	45*	20	11	2	-14	x	18
CC(C)(C)c1cc(NCCCn2ccnc2)n2ncc(-c3ccc(Cl)cc3)c2n1	60*	21	14	19	35	x	60*
Fc1ccc(C2C3=C(Nc4ncnn42)c2ccccc2OC3c2ccncc2)cc1 (stereo not given)	22	23	0	-5	28	-22	x
COc1ccc(C(=O)O/N=C(\N)c2ccccn2)cc1	42*	49	-2	17	34	72	36*
Oc1ccccc1CN1CCN(C(O)(c2ccccc2)c2ccccc2)CC1	43*	28	22	28	16	21	52*
O=C(c1ccc([N+](=O)[O-])o1)N1CCN(c2nc3ccc(F)cc3s2)CC1	40*	-41	x	24	3	x	81*
CCOc1ccc(S(=O)(=O)N(CC(=O)Nc2cccnc2)c2ccc(F)cc2)cc1	7	16	2	12	2	3	x
O=C1c2ccccc2C(=O)C1c1ccc2ccccc2n1	58*	26	18	15	31	x	46*
CCCCc1cc2c(c(NC(C)=O)n1)c(=O)oc1ccccc12	3	3	9	9	4	x	x

High-throughput results from PubChem.
